Laboratory results as given in PubChem BioAssay AID1159580 (chemical genetic matrix, 2015).
Out of some 5,500 compounds screened, about 2,000 (36%) were called active. Not shown: some 18% with an inconclusive outcome. Rule as the data show it: active = normalized growth mostly below about 0.91 (no sharp cut-off); inconclusive = no clear call, values can overlap the other calls; inactive = mostly above about 0.92. Some of the results follow.

Assay: chemical genetic growth profiling, strain panel (AID 1159580);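 also: tested at 20 µM; growth read once vehicle control cultures reached saturation at 30 °C; 1 = growth at the plate median or of vehicle wells; lower values mean less growth of the strain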
Settings: growth OD

Measured: normalized growth

COc1ccccc1N=C(N)SCc1ccccc1
inactive: S. cerevisiae deletion strains, locus YAL013W, strain DEP1, stronger effect = lower value 1.01 | S. cerevisiae deletion strains, locus YBR229C, strain ROT2, stronger effect = lower value 1.01 | S. cerevisiae deletion strains, locus YCL061C, strain MRC1, stronger effect = lower value 1.01 | S. cerevisiae deletion strains, locus YDL101C, strain DUN1, stronger effect = lower value 1 | S. cerevisiae deletion strains, locus YDR150W, strain NUM1, stronger effect = lower value 0.923 | S. cerevisiae deletion strains, locus YEL061C, strain CIN8, stronger effect = lower value 1 | S. cerevisiae deletion strains, locus YGR078C, strain PAC10, stronger effect = lower value 1.01 | S. cerevisiae deletion strains, locus YHR030C, strain SLT2, stronger effect = lower value 1.03 | S. cerevisiae deletion strains, locus YHR087W, strain rtc3, stronger effect = lower value 1.01 | S. cerevisiae deletion strains, locus YJL187C, strain SWE1, stronger effect = lower value 1.01 | S. cerevisiae deletion strains, locus YJR043C, strain POL32, stronger effect = lower value 1.01 | S. cerevisiae deletion strains, locus YJR075W, strain HOC1, stronger effect = lower value 1.01 | S. cerevisiae deletion strains, locus YKL190W, strain CNB1, stronger effect = lower value 1.01 | S. cerevisiae deletion strains, locus YLR039C, strain RIC1, stronger effect = lower value 1.02 | S. cerevisiae deletion strains, locus YLR058C, strain SHM2 (second series), stronger effect = lower value 1.01 | S. cerevisiae deletion strains, locus YLR085C, strain ARP6, stronger effect = lower value 1.03 | S. cerevisiae deletion strains, locus YLR262C, strain YPT6, stronger effect = lower value 0.999 | S. cerevisiae deletion strains, locus YML094W, strain GIM5, stronger effect = lower value 0.988 | S. cerevisiae deletion strains, locus YMR219W, strain ESC1, stronger effect = lower value 1.01 | S. cerevisiae deletion strains, locus YMR263W, strain SAP30, stronger effect = lower value 1.01 | S. cerevisiae deletion strains, locus YMR307W, strain GAS1, stronger effect = lower value 1.06 | S. cerevisiae deletion strains, locus YNL128W, strain TEP1, stronger effect = lower value 1.01 | S. cerevisiae deletion strains, locus YNL153C, strain GIM3, stronger effect = lower value 1 | S. cerevisiae deletion strains, locus YNL298W, strain CLA4 (second series), stronger effect = lower value 0.998 | S. cerevisiae deletion strains, locus YNL322C, strain KRE1, stronger effect = lower value 1.01 | S. cerevisiae deletion strains, locus YNR030W, strain Alg12, stronger effect = lower value 1.02 | S. cerevisiae deletion strains, locus YPL055C, strain LGE1, stronger effect = lower value 0.928 | S. cerevisiae deletion strains, locus YPL241C, strain CIN2, stronger effect = lower value 0.994 | S. cerevisiae deletion strains, locus YPR135W, strain CTF4, stronger effect = lower value 0.962 | S. cerevisiae strains, strain wild type, stronger effect = lower value 1.01
